Common to all, as to conditions: concentration: 1 μM, replicates: in singlicate; n = 1
Experiment [1] relates to PIP5K1A.
For experiment [2], the system named is PIP5K1C.
Experiment [3] relates to PIP5K2B.
Experiment [4] has as its system T1, PIP5K2C.
T1 construct: gene PIP4K2C

The test system of experiment [5] is T2, PKAC-alpha.
T2 construct: gene PRKACA

The subject of experiment [6] is T3, PKAC-beta.
T3 construct: gene PRKACB

The subject of experiment [7] is PKMYT1.
Experiment [8] relates to PKN1.
Experiment [9] has as its system PKN2.
For experiment [10], the system named is PLK1.

The results in this text go back to article PMC5540273 (PLoS ONE, 2017).
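Note: KINOMEscan kinase panel screen.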

As to `O=c1[nH]cc(-c2ccc(N3CCOCC3)cc2)c2sc(-c3cn[nH]c3)cc12` [GSK2276055], the “%Inh” value in [1] was found to be 0%; in experiment [2], 24%; in [3], 1%; in [4], 0%; in experiment [5] it was 0%; in [6], 0%. For the same compound, the “%Inh” value worked out at 0% in experiment [7], 15% in experiment [8], 0% in experiment [9] and 7% in experiment [10].
Consider `O=C(Nc1n[nH]c2nc(-c3ccc(O)cc3)ccc12)C1CC1` [SB-710363], for which the “%Inh” value in experiment [1] is given as 21%; in [2], 83%; in experiment [3], 56%; in experiment [4], 0%; in [5] it was 0%; in [6], 18%. The “%Inh” value in [7] was found to be 0%; in experiment [8], 19%; in experiment [9], 23%; in experiment [10], 0%.
For the compound `CN1CCN(Cc2cccc(-c3ccc4c(Nc5ccc(Oc6ccccc6)cc5)ccnc4c3)c2)CC1` [GW578342], the “%Inh” value stood at 26% in [1]; 59% in [2]; 12% in [3]; 9% in experiment [4]; 0% in [5]; 0% in experiment [6]. The “%Inh” value in experiment [7] came to 0%; in experiment [8], 0%; in [9] it was 27%; in experiment [10], 0%.
Turning to `CC(=O)Nc1nc2cnc(Nc3cc(NC(=O)c4cccc(C5(C#N)CC5)c4Cl)ccc3C)nc2s1`, the “%Inh” value in [1] amounted to 8%; in [2] it was 4%; in [3] it was 46%; in experiment [4], 0%; in experiment [5], 0%; in experiment [6] it was 0%. For the same compound, the “%Inh” value in experiment [7], in experiment [8], in experiment [9] and in experiment [10] was 0% each time.
Regarding `CSc1cccc2c(-c3ccncn3)c(-c3ccc(F)cc3)nn12` [GW514786], the “%Inh” value stood at 0% in experiment [1]; 47% in experiment [2]; 8% in experiment [3]; 8% in experiment [4]; 14% in experiment [5]; 36% in experiment [6]. Also, the “%Inh” value came to 6% in [7], 0% in experiment [8], 0% in experiment [9] and 7% in experiment [10].
With `COc1ccc(Nc2nccc(NCCNC(=O)c3cc4ccccc4s3)n2)cc1` [GSK1379896], the “%Inh” value in experiment [1] turned out to be 0%; in experiment [2], 48%; in experiment [3] it was 22%; in experiment [4], 24%; in experiment [5], 0%; in experiment [6], 0%. Moreover, the “%Inh” value in experiment [7] turned out to be 0%; in experiment [8], 0%; in experiment [9], 0%; in experiment [10], 7%.
Regarding `O=C(Nc1cccc(-c2nn3ccccc3c2-c2ccnc(Nc3cccc(C(F)(F)F)c3)n2)c1)c1c(F)cccc1F` [GSK292658], the “%Inh” value in experiment [1] was found to be 0%; in experiment [2] it was 0%; in experiment [3], 5%; in [4], 10%; in experiment [5], 0%; in experiment [6] it was 13%. The “%Inh” value is reported as 0% in experiment [7], 11% in experiment [8], 0% in experiment [9] and 0% in [10].
For `COCCOCCOc1cc2ncc3c4ccc(C#N)cc4[nH]c3c2cc1OC`, the “%Inh” value in experiment [1] worked out at 36%; in experiment [2], 63%; in experiment [3], 74%; in experiment [4], 60%; in [5] it was 0%; in [6], 0%. Also, the “%Inh” value in experiment [7] worked out at 28%; in experiment [8] it was 17%; in experiment [9] it was 63%; in [10] it was 0%.
`COc1cccc(C(=O)Nc2cccc(Oc3ccc4nc(NC(=O)C5CC5)cn4n3)c2)c1`: the “%Inh” value in [1] was determined as 0%; in experiment [2] it was 10%; in experiment [3], 0%; in [4] it was 28%; in experiment [5], 6%; in experiment [6], 47%. Also, the “%Inh” value in [7] is 0%; in [8], 0%; in experiment [9], 4%; in experiment [10], 0%.
For `CN(c1ccc(NC(=O)Nc2cc(C(F)(F)F)ccc2F)cc1)c1ccnc(Nc2ccc(S(N)(=O)=O)cc2)n1` [GW809893], the “%Inh” value in [1] is listed as 10%; in [2] it was 14%; in experiment [3], 0%; in [4], 94.6%; in experiment [5], 18%; in experiment [6], 18%. Further, the “%Inh” value is reported as 1% in experiment [7], 0% in [8], 8% in experiment [9] and 3% in experiment [10].
For `O=C(Nc1cccc(-c2nn3ccccc3c2-c2ccnc(Nc3cccc(F)c3)n2)c1)c1c(F)ccc(F)c1Cl` [GSK357952], the “%Inh” value in experiment [1] came out at 0%; in [2], 7%; in experiment [3] it was 8%; in [4], 0%; in [5], 13%; in experiment [6], 18%. Besides, the “%Inh” value in [7] amounted to 5%; in experiment [8], 17%; in experiment [9] it was 0%; in [10], 0%.
For `Nc1ncnc2c1nc(-c1ccccc1)n2-c1ccccc1` [SKF-97293], the “%Inh” value is on record as 13% in experiment [1]; 0% in [2]; 19% in experiment [3]; 0% in experiment [4]; 7% in [5]; 17% in [6]. Besides, the “%Inh” value in [7] is listed as 18%; in experiment [8], 20%; in experiment [9], 4%; in experiment [10] it was 68%.
With `COc1ccc(-c2coc3ccc(-c4nnc(SCc5ccc(OC)c(C(F)(F)F)c5)o4)cc23)cc1`, the “%Inh” value in experiment [1] is recorded as 0%; in experiment [2] it was 0%; in experiment [3], 4%; in experiment [4], 0%; in [5] it was 15%; in [6], 3%. In addition, the “%Inh” value came to 17% in experiment [7], 24% in experiment [8], 3% in experiment [9] and 0% in [10].
In the case of `COC(=O)Nc1nc2ccc(Oc3ccc(NC(=O)Nc4cc(C(F)(F)F)ccc4F)cc3)cc2n1C.Cl` [GW692089], the “%Inh” value in [1] is given as 74%; in experiment [2], 61%; in [3], 22%; in experiment [4] it was 41%; in [5] it was 0%; in experiment [6], 0%. In addition, the “%Inh” value in experiment [7] came out at 0%; in experiment [8], 0%; in experiment [9], 11%; in experiment [10], 0%.
With `CCc1ccc(-c2ccc3c(c2)-c2c(cnn2C)S(=O)(=O)N3C)cc1`, the “%Inh” value in experiment [1] was found to be 0%; in experiment [2], 24%; in [3], 0%; in experiment [4], 77%; in experiment [5], 0%; in [6] it was 12%. Also, the “%Inh” value in [7] is listed as 30%; in experiment [8], 2%; in [9], 0%; in [10], 0%.
For `Cn1cc(-c2[nH]c3cc(NC(=O)[C@H](N)C4CCCCC4)cc4c3c2C=NNC4=O)cn1`, the “%Inh” value in [1] was 33%; in experiment [2] it was 52%; in experiment [3] it was 82%; in experiment [4] it was 41%; in experiment [5], 70%; in [6] it was 63%. For the same compound, the “%Inh” value in experiment [7] was determined as 2%; in [8], 88%; in experiment [9], 90.5%; in [10] it was 0%.
